In PubChem BioAssay AID1458 (National Center for Advancing Translational Sciences (NCATS), 2008):
Among all 210,000 compounds or so, about 5,900 (2.8%) were called active. Entries that show only a call come without a potency. Roughly 5% stayed inconclusive and do not appear here. The sample holds actives, similar compounds and a random draw of the others, so the mix is not that of the screen. Calls follow the shape of the dose curve; as a rule, active = well fitted activation curve with a large enough effect; inconclusive = small, poorly fitted or top-dose-only effect; inactive = no such curve, though single readings can be large or run the other way.

experiment: qHTS Assay for Enhancers of SMN2 Splice Variant Expression; conditions: HEK293 SMN2-luciferase splicing reporter, luminescence, 30-36 h; series mostly up to 46.1 µM; also: nearly all actives have a fitted effect of over 55% in size
Description: NIH Chemical Genomics Center [NCGC] NIH Molecular Libraries Probe Production centers Network [MLPCN] MLPCN Grant: R03 MH084179-01 Assay Submitter (PI): Elliot Androphy NCGC Assay Overview: Spinal muscular atrophy (SMA) is caused by insufficient levels of the survival motor neuron protein SMN. The SMN locus on chromosome 5q13 contains two inverted copies of SMN called SMN1 and SMN2 which are 99% identical at the amino acid level. SMN1 is a fully functional protein and SMN2 skips exon 7 90% of the time. Skipping of exon 7 produces non-functional protein product. 10% of the SMN2 protein includes exon 7 and is fully functional. In the SMA disease state, mutations in the SMN1 locus are the cause of the disease state. Because only 10% of SMN2 is of the fully functional form, it is not sufficient to overcome the deficiency produced by the loss of the SMN1 product. A therapy that either increase the amount of SMN2 product made or to increase the inclusion of exon 7 has been proposed for the treatment of SMA. We have designed an assay to identify small molecules that can increase the amount of functional SMN2 product by appending a luciferase reporter gene after the native SMN2 gene, such that inclusion of exon 7 in the expressed product places the luciferase sequence in frame, thus generating functional luciferase enzyme.
NCGC Assay Protocol Summary: This screen utilizes a luciferase reporter gene assay, combining the promoter and splicing based cassettes in tandem with the major portion of the native SMN2 cDNA, and then transfected into HEK293 cells. Compounds that increase luciferase signal presumably enhance expression of the functional SMN2 splice variant. Passaging media contained DMEM w/ glutamax (+phenol red) 10% FCS, 1x pen/strep, 200 ug/ml hygro, 1x sodium pyruvate. Assay media contained DMEM w/ glutamax (-phenol red) 10% FCS, 1x pen strep, 1x pyruvate Sequence, Parameter, Value, Description (1) Cells, […], 2000 cells/well, 1536 TC treated White solid bottom plate (2) Time, 10-12 hours, 37C 5% CO2 (3) Compound, 23 nl, MLSMR Library (4) Control Compound, 23 nL, Sodium butyrate st 4.5mM (final) conc (5) Time, 30-36 hours, 37C 5% CO2 (6) Reagent, 3 ul, One Glo (TM) from Promega (7) Time, 5-15 minutes, Room temp (8) Detector, Viewlux: luminescent read, 60 second integration, high speed 2x binning Keywords: Spinal muscular atrophy, SMA, SMN2, high throughput screening, MLSMR, MLPCN, NIH Roadmap, qHTS and NCGC
Potency is read from the fitted curve at half-maximal effect.

SMILES	Potency
CC(C)Cn1c(=O)c2ccccc2n2c(CCC(=O)N3CCN(c4cccc(Cl)c4)CC3)nnc12	inactive
Cc1ccc(C(=O)CS(C)(=O)=O)cc1	inactive
COc1cc(/C=N\Nc2ccc([N+](=O)[O-])cn2)ccc1OCC(=O)O	inactive
C/C(=N\NC(=O)COc1c(C)cccc1C)c1cccs1	inactive
Cn1c(C(=O)N2CCC(C(=O)N3CCN(c4ccccc4)CC3)CC2)cc2sccc21	inactive
CCCOc1ccc(CNC(=O)C2CCN(c3nn4c(=O)cc(C)nc4s3)CC2)cc1	inactive
Cc1ccc(-c2cc(C(F)(F)F)c(C#N)c(SCC(=O)Nc3ccccc3)n2)cc1	inactive
O=C(O)C1CCN(C(=O)OCc2ccccc2)CC1	17.8 µM (active)
O=C(O)c1ccc(NC(=O)C2CCCCC2)cc1	inactive
COC(=O)c1ccc(CSc2ccc3nnc(-c4ccccc4)n3n2)o1	inactive
Cc1cc(C)nc(N2CCC(C(=O)Nc3ccc4c(c3)OCCO4)CC2)n1	inactive
Cc1c(C(=O)NCc2ccccc2Br)oc2ccc3c(c12)C(=O)CC(C)(C)O3	inactive
COCn1c(COc2ccccc2)nc2ccccc21	12.6 µM (active)
Cc1cc(NS(=O)(=O)c2ccc(NC(=O)c3ccccc3C)cc2)nc(C)n1	inactive
Cc1cc(/C=C2/C(=N)N3C(=NC2=O)SN=C3S(C)(=O)=O)c(C)n1-c1ccccc1	15.8 µM (active)
NC(=O)N1CCc2ccccc21	inactive
COc1ccc(CNC(=O)c2cc3c(-c4ccccc4F)nn(C)c3s2)c(OC)c1	inactive
O=C(Cn1c(=O)n(Cc2cccs2)c(=O)c2cccnc21)Nc1ccc(F)cc1	inactive
COc1ccccc1-c1nc(SC)n[nH]1	inactive
COc1ccccc1NC(=O)c1sc2nc(C)c(C(=O)Nc3ccc(Cl)cc3)c(-c3ccc(Br)cc3)c2c1N	inactive
COc1ccc2[nH]cc(CCNc3ncnc4ccc(-c5ccccc5CN(C)C)cc34)c2c1	inactive
O=C(Cn1c(COc2ccccc2)nc2ccccc21)Nc1cc(Cl)c(Cl)cc1Cl	inactive

SMILES	Potency
O=C(Nc1ccc(O)c(-c2nc3ccccc3o2)c1)c1ccc(-c2cccc(Cl)c2)o1	inactive
COc1ccc(-n2c(=O)c3sc4ccccc4c3n(CC(=O)Nc3cccc(C)c3)c2=O)cc1	inactive
CCOc1cc(/C=C(\C#N)C(=O)Nc2ccccc2C)ccc1OCc1cc(=O)n2nc(CC)sc2n1	inactive
Cc1nn(C)cc1CNC(=O)Nc1ccc(Cl)cc1	15.8 µM (active)
Cc1nc2cc(NC(=O)NCc3ccccc3)ccc2o1	inactive
COc1ccc(-c2cc(-c3ccc(F)cc3)nc3c2COc2ccccc2-3)cc1	inactive
C/C(=N\NC(=O)c1ccccc1C)c1ccc(N2CCOCC2)cc1	inactive
O=C(Nc1nnc(C2CC2)s1)c1ccccn1	2.82 µM (active)
Cc1cccc(/C(N)=N/OC(=O)c2ccccc2Cl)c1	11.2 µM (active)
Cn1c(=NC(=O)CSCC(=O)N2CCCCC2)sc2ccccc21	inactive
CC(C)c1ccc(Cn2c(COc3ccccc3)nc3ccccc32)cc1	inactive
c1csc(-c2nc(-c3ccncc3)no2)c1	15.8 µM (active)
CCS(=O)(=O)C1=NSC2=NC(=O)/C(=C\c3cc(C)n(-c4cccc(OC)c4)c3C)C(=N)N21	inactive
Cc1ccc(C(=O)Nc2nc(-c3ccccc3)ns2)cc1	inactive
CCOc1ccccc1C(=O)NC1(C(F)(F)F)C(=O)Nc2c1c(=O)[nH]c(=O)n2-c1ccc(F)cc1 (stereo not given)	inactive
CCOC(=O)c1ccc(NC(=O)CC2C(=O)N(c3ccccc3)C(=O)N2Cc2cccs2)cc1 (stereo not given)	inactive
COc1ccccc1NC(=O)/C=C/C(N)=O	inactive
Cc1ccc(-c2cc(C(=O)NCc3cn(C)nc3C)c3cc(Br)ccc3n2)cc1	inactive
Cc1nnc(C)n1/N=C/c1ccc(C(C)C)cc1	inactive
Cc1ccc(S(=O)(=O)c2nc(-c3ccco3)oc2SCC(=O)Nc2ccc(F)cc2)cc1	inactive
COC(=O)Cn1cc(C(=O)c2cccs2)c2ccccc21	inactive
COc1ccc(C2Sc3ccccc3NC3=C2C(=O)c2ccccc23)c(OC)c1OC (stereo not given)	inactive

SMILES	Potency
COc1ccccc1-c1cc2nc(C)c(CCC(=O)O)c(C)n2n1	inactive
Cc1ccc(NS(=O)(=O)c2ccc3c(c2)CC(=O)N3)cc1Cl	inactive
O=C(CSc1nnc(-c2ccc([N+](=O)[O-])cc2)o1)Nc1ccccn1	3.16 µM (active)
COc1ccc(-c2noc(-c3cccc(OC)c3OC)n2)cc1OC	12.6 µM (active)
O=C(Nc1ccn(Cc2ccccc2)n1)c1cccc(F)c1	2.82 µM (active)
O=C(CCn1c(SCC(=O)c2ccccc2)nc2ccccc2c1=O)NCc1ccc(F)cc1	inactive
CCc1cccc(NC(=O)CSc2nccn2C)c1	inactive
O=C(Cc1ccc(Cl)cc1)Nc1ccc2nn(-c3ccc(Cl)cc3)nc2c1	inactive
Cc1cccc(CSc2nnc(NC(=O)CSc3nnc(C)s3)s2)c1	inactive
COc1ccccc1Nc1cc(C(=O)NCCCN(C)C2CCCCC2)c2ccccc2n1	inactive
Cc1ccc(-n2c3nc(=O)[nH]c(=O)c-3cc3c(Cl)cccc32)cc1	inactive
COc1cccc(/C=C/C(=O)Nc2ccc3c(c2)OCCO3)c1	11.2 µM (active)
Cc1ccc2nc(-c3ccc(O)cc3)c(Nc3ccc4c(c3)OCO4)n2c1	inactive
COc1ccc(C)cc1Nc1nc(-c2c(C)[nH]c3ccccc23)cs1	inactive
Cc1cc(C)c2oc(C(=O)Nc3ccc(S(=O)(=O)Nc4nccc(C)n4)cc3)cc(=O)c2c1	inactive
CCCCOc1ccc(C(=O)N2CC(=O)Nc3ccc(Br)cc3C2c2ccc(F)cc2)cc1 (stereo not given)	inactive
O=C(NC1=NCCS1)c1ccc(Cl)s1	15.8 µM (active)
COc1ccc(/C=C/c2nc(C#N)c(NCc3ccc(F)cc3)o2)cc1OC	inactive
O=C(CCc1ccccc1)Nc1cccc(-c2nnc(-c3ccco3)o2)c1	12.6 µM (active)
Cc1cccc(NC(=O)CSc2nnc(CNC(=O)c3cccc(C)c3)n2-c2ccccc2)c1	inactive
Cc1cc(C)cc(NS(=O)(=O)c2ccc3[nH]cc(C(=O)N4CCCCC4)c(=O)c3c2)c1	inactive
